# The full data set covers some 7,900 targets. This sample favours those with a hit. About 0.6% of all pairs of compound and target were hits. Unmarked numbers belong to inactive results.
# How the values were obtained:
# Assay in all cases: log2 fold change, soluble protein after heating vs DMSO (PISA); higher = thermal stabilisation; K562 cells, 10 uM, 30 min; active = over 0.2 and 3.5 SD of the protein, either way, in both replicates (recomputed)
# bafetinib = compound: Cc1ccc(NC(=O)c2ccc(CN3CC[C@H](N(C)C)C3)c(C(F)(F)F)c2)cc1Nc1nccc(-c2cncnc2)n1 [bafetinib]
# In short: (§1)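 Thermal stability values are relative to control samples and come from duplicates. They are expressed as log2 fold changes. For measurement, K562 cells (2×10^6 cells/mL) received 10 μM compound for 30 min, and aliquots were heated for 3 min over 48°C-58°C, pooled, and extracted at 4°C in PBS with 0.5% NP-40. Soluble protein, the supernatant after 21,000xg for 90 min, was quantified by TMTpro 16plex LC-MS/MS with equalised channel sums.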
# [1] = compound: Cc1cccc(CC(=O)N2CCc3c2ccc(-c2cn(C)c4ncnc(N)c24)c3F)n1
# In short: as §1
# nilotinib = compound: Cc1cn(-c2cc(NC(=O)c3ccc(C)c(Nc4nccc(-c5cccnc5)n4)c3)cc(C(F)(F)F)c2)cn1 [nilotinib]
# In short: as §1
# [2] = compound: Cc1nc(Nc2n[nH]c3c2CN(C(=O)N[C@H](CN(C)C)c2ccccc2)C3(C)C)c2sccc2n1
# In short: as §1
# dasatinib = compound: Cc1nc(Nc2ncc(C(=O)Nc3c(C)cccc3Cl)s2)cc(N2CCN(CCO)CC2)n1 [dasatinib]
# In short: as §1
# [3] = compound: Cc1ncc(-c2ccnc(Nc3ccc(S(C)(=O)=O)cc3)n2)n1C(C)C
# In short: as §1
# [4] = compound: Cn1cc(-c2ccc3c(c2)CCN3C(=O)Cc2cccc(C(F)(F)F)c2)c2c(N)ncnc21
# In short: as §1
# [5] = compound: Cn1cc(-c2ccc3nnc(C(F)(F)c4ccc5ncccc5c4)n3n2)cn1
# In short: as §1
# tipifarnib = compound: Cn1cncc1[C@@](N)(c1ccc(Cl)cc1)c1ccc2c(c1)c(-c1cccc(Cl)c1)cc(=O)n2C [tipifarnib]
# In short: as §1
# mubritinib = compound: FC(F)(F)c1ccc(/C=C/c2nc(COc3ccc(CCCCn4ccnn4)cc3)co2)cc1 [mubritinib]
# In short: as §1
# Chain of UniProt Q96KE9 (Q96KE9 whole entry, looked up): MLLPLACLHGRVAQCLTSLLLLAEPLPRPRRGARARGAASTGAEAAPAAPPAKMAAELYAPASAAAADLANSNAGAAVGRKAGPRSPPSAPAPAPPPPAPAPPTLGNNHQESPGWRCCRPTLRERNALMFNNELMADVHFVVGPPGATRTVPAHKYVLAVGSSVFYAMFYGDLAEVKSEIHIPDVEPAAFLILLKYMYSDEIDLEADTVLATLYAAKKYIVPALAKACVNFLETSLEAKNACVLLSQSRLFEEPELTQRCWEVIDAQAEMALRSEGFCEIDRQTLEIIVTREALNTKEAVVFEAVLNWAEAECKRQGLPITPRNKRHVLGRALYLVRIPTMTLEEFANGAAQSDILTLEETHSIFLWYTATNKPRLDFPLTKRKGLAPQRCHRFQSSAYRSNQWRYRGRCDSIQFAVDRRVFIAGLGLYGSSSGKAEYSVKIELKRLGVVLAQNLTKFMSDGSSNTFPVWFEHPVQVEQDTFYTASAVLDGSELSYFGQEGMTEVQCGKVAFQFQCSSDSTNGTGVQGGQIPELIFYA
# Chain of UniProt P53367 (P53367 whole entry, looked up): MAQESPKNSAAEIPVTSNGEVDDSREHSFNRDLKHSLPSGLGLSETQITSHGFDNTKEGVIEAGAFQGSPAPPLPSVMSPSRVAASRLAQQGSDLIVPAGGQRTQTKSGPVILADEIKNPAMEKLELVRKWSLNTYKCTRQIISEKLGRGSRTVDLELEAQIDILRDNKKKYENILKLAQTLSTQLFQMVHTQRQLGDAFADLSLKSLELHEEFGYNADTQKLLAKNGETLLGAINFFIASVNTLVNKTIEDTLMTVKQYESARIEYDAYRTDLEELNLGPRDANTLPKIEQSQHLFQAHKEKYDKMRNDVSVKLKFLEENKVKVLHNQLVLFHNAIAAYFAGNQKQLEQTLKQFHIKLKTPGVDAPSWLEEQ
# Chain of UniProt P05091 (P05091 whole entry, looked up): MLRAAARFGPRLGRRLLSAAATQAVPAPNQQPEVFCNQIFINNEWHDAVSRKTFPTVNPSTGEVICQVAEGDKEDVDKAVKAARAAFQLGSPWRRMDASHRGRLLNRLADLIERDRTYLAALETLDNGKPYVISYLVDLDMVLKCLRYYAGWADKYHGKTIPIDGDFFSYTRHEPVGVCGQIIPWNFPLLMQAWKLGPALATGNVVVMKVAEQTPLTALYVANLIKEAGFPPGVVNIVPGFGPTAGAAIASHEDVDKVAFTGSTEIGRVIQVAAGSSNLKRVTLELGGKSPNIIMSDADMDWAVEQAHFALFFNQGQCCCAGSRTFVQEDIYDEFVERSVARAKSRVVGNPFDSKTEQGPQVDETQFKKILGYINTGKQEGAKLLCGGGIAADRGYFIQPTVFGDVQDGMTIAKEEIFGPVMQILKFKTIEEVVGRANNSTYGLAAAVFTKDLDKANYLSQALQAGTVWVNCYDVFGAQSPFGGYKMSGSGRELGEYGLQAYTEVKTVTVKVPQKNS
# Chain of UniProt Q9NYF8 (Q9NYF8 whole entry, looked up): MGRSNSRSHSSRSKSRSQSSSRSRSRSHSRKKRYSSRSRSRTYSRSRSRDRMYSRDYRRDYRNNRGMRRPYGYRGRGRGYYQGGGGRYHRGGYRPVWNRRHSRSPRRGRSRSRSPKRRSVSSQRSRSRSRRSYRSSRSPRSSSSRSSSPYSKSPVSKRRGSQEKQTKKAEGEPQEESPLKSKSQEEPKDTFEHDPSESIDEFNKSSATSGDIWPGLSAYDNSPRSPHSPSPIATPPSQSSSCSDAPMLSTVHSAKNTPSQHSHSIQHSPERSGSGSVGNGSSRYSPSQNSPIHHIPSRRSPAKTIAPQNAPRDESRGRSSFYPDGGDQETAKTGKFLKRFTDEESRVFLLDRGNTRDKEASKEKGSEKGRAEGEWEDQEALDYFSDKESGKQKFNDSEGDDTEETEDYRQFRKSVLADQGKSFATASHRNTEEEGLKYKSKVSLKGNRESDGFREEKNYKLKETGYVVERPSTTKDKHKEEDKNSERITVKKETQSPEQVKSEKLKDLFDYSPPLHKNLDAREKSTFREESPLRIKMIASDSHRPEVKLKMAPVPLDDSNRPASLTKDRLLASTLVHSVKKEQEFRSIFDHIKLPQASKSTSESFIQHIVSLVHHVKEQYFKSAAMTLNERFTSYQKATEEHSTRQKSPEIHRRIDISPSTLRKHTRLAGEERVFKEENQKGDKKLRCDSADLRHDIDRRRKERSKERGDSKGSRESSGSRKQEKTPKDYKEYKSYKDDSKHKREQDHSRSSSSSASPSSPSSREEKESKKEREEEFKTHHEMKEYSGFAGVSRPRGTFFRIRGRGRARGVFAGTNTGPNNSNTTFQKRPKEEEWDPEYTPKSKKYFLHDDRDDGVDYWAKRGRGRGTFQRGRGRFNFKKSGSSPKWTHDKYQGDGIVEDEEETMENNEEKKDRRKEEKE
# Chain of UniProt P11310 (P11310 whole entry, looked up): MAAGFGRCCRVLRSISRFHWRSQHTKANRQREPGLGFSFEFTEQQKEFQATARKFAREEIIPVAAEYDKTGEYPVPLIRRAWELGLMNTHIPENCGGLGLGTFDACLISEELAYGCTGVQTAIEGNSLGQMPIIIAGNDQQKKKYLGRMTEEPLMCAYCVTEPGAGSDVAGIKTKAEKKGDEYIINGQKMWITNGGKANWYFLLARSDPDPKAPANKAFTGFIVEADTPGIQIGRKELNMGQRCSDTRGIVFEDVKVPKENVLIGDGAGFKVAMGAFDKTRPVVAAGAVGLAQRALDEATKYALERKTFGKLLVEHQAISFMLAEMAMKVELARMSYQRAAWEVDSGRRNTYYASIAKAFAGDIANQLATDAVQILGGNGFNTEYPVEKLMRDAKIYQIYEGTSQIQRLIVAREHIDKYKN
# Chain of UniProt P31751 (P31751 whole entry, looked up): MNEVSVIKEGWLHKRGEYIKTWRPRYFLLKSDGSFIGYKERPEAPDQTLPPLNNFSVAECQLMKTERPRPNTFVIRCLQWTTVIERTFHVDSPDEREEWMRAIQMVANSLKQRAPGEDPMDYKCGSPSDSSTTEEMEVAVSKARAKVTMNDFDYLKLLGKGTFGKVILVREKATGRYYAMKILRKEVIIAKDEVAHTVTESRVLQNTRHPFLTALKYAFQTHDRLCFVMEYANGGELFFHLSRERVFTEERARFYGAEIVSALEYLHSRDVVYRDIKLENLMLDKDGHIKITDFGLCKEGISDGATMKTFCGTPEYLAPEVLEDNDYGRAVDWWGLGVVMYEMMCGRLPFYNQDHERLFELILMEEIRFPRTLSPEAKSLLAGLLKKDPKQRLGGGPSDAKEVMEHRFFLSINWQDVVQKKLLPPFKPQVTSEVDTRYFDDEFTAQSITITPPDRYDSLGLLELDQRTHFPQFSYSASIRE
# Chain of UniProt Q7Z569 (Q7Z569 whole entry, looked up): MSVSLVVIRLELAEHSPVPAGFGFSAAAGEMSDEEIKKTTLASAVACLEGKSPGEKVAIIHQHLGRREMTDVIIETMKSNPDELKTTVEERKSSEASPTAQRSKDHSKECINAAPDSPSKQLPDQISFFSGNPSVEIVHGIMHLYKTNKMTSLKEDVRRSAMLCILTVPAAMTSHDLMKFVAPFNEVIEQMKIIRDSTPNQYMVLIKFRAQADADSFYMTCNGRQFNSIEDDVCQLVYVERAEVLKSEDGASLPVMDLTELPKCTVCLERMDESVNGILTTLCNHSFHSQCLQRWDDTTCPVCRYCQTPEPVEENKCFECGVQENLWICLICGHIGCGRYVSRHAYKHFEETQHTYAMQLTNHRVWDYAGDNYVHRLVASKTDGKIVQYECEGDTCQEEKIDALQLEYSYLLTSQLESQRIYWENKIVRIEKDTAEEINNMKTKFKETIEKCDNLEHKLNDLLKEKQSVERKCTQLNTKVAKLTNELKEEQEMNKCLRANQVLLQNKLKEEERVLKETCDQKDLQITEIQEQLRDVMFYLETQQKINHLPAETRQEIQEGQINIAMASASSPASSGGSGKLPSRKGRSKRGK
# Chain of UniProt Q16186 (Q16186 whole entry, looked up): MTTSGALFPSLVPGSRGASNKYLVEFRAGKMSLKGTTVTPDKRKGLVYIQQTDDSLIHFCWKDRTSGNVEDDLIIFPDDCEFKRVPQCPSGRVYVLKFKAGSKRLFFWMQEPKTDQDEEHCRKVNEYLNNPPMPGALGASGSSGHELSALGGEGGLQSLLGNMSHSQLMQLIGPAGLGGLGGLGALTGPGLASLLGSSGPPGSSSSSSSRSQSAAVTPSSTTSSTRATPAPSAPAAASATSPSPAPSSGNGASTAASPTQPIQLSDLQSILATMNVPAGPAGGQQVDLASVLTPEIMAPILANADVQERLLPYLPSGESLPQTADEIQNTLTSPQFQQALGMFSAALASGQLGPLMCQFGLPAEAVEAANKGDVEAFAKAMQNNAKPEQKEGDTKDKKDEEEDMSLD
# Chain of UniProt Q8N2F6 (Q8N2F6 whole entry, looked up): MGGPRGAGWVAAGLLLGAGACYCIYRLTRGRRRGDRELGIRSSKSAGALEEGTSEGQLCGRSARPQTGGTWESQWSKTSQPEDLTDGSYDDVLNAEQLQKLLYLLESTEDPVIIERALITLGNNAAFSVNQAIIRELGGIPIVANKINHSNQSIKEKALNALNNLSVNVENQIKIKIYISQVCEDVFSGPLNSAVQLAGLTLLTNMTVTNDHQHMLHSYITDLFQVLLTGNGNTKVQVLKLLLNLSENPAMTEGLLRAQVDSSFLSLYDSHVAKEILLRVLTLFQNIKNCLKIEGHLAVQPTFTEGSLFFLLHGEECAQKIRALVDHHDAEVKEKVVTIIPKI
# Chain of UniProt P18085 (P18085 whole entry, looked up): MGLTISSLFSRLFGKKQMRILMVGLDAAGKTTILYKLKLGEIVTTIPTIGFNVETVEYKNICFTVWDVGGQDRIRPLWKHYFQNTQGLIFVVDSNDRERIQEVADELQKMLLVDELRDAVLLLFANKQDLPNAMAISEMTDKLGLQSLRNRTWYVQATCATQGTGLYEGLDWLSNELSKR
# Chain of UniProt Q8WUW1 (Q8WUW1 whole entry, looked up): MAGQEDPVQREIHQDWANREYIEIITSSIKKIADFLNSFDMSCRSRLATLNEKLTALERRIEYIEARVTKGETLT
Target,log2 fold change (bafetinib),log2 fold change [1],log2 fold change (nilotinib),log2 fold change [2],log2 fold change (dasatinib),log2 fold change [3],log2 fold change [4],log2 fold change [5],log2 fold change (tipifarnib),log2 fold change (mubritinib)
ALDH6A1 (UniProt Q02252),-0.045,-0.103,-0.003,0.018,-0.204,-0.015,-0.019,-0.019,0.01,-0.528 (active)
BRK1 isoform 2 (UniProt Q8WUW1),-0.043,0.007,0.02,-0.051,0.054,-0.051,0.047,0.186,-0.049,0.002
ARFRP1 (UniProt Q13795),0.025,0.327 (active),-0.061,-0.014,-0.017,0.112,0.11,-0.003,-0.069,-0.019
ACADM isoform 2 (UniProt P11310),-0.073,0.002,-0.013,0.025,-0.054,-0.002,0.039,0.024,0.012,0.016
BCLAF1 (UniProt Q9NYF8),-0.028,0.059,0.02,-0.609 (active),0.081,-0.14,-0.018,-0.065,-0.005,0.031
ARMC10 (UniProt Q8N2F6),0.046,0.015,-0.063,-0.034,-0.125,-0.012,-0.052,-0.115,0.001,-0.096
ATL2 (UniProt Q8NHH9),0.026,0.034,0.081,-0.008,-0.129,0.031,0.083,0.18,-0.014,0.104
ALG3 (UniProt Q92685),-0.047,0.075,0.002,0.021,0.031,0.017,-0.065,0.013,-0.062,0.006
BTBD6 (UniProt Q96KE9),-0.007,0.011,0.277,-0.044,0.008,-0.098,0.239,-0.003,-0.121,0.153
ALDH2 (UniProt P05091),0.009,-0.02,0.006,-0.016,-0.034,0.019,0.072,0.059,-0.005,0.07
AMFR (UniProt Q9UKV5),-0.095,0.099,-0.051,-0.016,-0.094,0.049,0.029,-0.06,0.05,-0.018
ARFIP1 (UniProt P53367),-0.198,0.077,-0.177,-0.148,-0.113,0.05,0.069,0.461 (active),-0.115,-0.054
BRAP (UniProt Q7Z569),0.026,0.017,-0.087,-0.186,-0.097,-0.116,-0.067,-0.066,-0.04,0.056
AKT2 (UniProt P31751),0.021,0.049,-0.037,-0.144,-0.145,-0.108,0.019,-0.034,-0.185,0.037
ADRM1 (UniProt Q16186),0.238 (active),0.072,0.028,0.063,-0.036,0.006,-0.061,-0.003,0.01,-0.006
ARF4 (UniProt P18085),0.113,0.01,-0.056,0.015,-0.053,0.088,0.052,0.038,-0.061,0.02
AKAP8 (UniProt O43823),-0.051,-0.008,-0.001,-0.044,-0.155,-0.042,-0.007,-0.049,0.022,0.028
